PubChem BioAssay (Tox21)
Values without a mark were called inactive. Records with an inconclusive call do not appear. A call without a number means that no potency is given here. Calls of active or inactive are those of the source. Unless noted, calls come from the whole dose curve; as a rule, active = well fitted curve in the direction sought with a large enough effect in the repeat runs; inconclusive = weak or mixed curves; inactive = no such curve, though single readings can be large; an effect the other way counts as inactive or inconclusive.

How the values were obtained:
[1] = qHTS assay to identify small molecule antagonists of the sonic hedgehog signaling (Shh) pathway (AID 1259369; calls by dose curve; note: nearly all actives have a fitted effect of over 45% in size)
In short: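 Luminescence readout: firefly Luc under Gli1 response element in 3T3Gli1-Luc cells (NIH/3T3 clone). Antagonist mode, stimulation by conditioned medium; compound exposure 24hr at 37 C, 5% CO2.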

[2] = molecular target: Estrogen receptor beta (Homo sapiens) (UniProt Q92731); assay: qHTS assay to identify small molecule agonists of the estrogen receptor beta (ER-beta) signaling pathway (AID 1259377; active = well fitted activation curve with a large enough effect in the signal ratio in the repeat runs, not every such curve was filed as active; the % refers to the signal ratio)
In short: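 Read-out: beta-lactamase FRET fluorescence. Cell line: ER-beta-UAS-bla HEK293T in 2% charcoal-stripped FBS. Exposure: 16 hr at 37C. Substrate step: 2 h at room temperature.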

[3] = molecular target: Estrogen receptor beta (Homo sapiens) (UniProt Q92731); assay: qHTS assay to identify small molecule antagonists of the estrogen receptor beta (ER-beta) signaling pathway (AID 1259378; active = well fitted inhibition curve with a large enough effect in the signal ratio in the repeat runs, not every such curve was filed as active; the % refers to the signal ratio)
In short: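 ER-beta-UAS-bla HEK293T (GripTite) cells in 2% charcoal-stripped FBS medium were preincubated 6 hr at 37C, dosed with compound, then stimulated with 1 nM E2 (final) for 16 hr; beta-lactamase reporter read by B/G FRET fluorescence after 2 hr substrate loading.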

[4] = qHTS assay to identify small molecule agonists of the androgen receptor (AR) signaling pathway in the presence of an antagonist - cell viability counter screen (AID 1259379);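 note: MDA-kb2 human breast cancer cells carrying an MMTV luciferase reporter; series mostly up to about 92 µM; nearly all actives have a fitted effect of over 25% in size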
In short: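 Viability counter screen: CellTiter-Fluor fluorescence, measured in the same wells as the luciferase read-out. MDA-kb2 cells, 3,000/well, with nilutamide at 3.0uM final and compounds at 15 concentrations, 16 hr at 37C, 0% CO2.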

[5] = qHTS assay to identify small molecule agonists of the estrogen receptor beta (ER-beta) signaling pathway - cell viability counter screen (AID 1259380); note: nearly all actives have a fitted effect of over 30% in size; note: potency is the fitted concentration of half-maximal effect
In short: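 Luminescence read-out (CellTiter-Glo, 30 min, room temp) taken in the same wells as the beta-lactamase reporter assay; ER-beta-UAS-bla HEK293T cells exposed to DMSO-dissolved compounds for 16 hr at 37C in 2% charcoal-stripped FBS medium.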

[6] = qHTS assay to identify small molecule antagonists of the estrogen receptor beta (ER-beta) signaling pathway - cell viability counter screen (AID 1259382); note: series mostly up to about 92 µM; nearly all actives have a fitted effect of over 55% in size
In short: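 Luminescent ATP read-out (CellTiter-Glo, 30 min, RT) taken in the same wells as the bla reporter assay. HEK293T ER-beta-UAS-bla cells in 2% charcoal-stripped FBS were exposed to compounds with 1nM E2 for 16 hr at 37C.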

[7] = molecular target: Estrogen receptor (Homo sapiens) (UniProt P03372); assay: qHTS assay to identify small molecule agonists of the estrogen receptor alpha (ER-alpha) signaling pathway in the presence of an antagonist (AID 1259383; calls by dose curve; note: top concentration of the series differs between compounds; nearly all actives have a fitted effect of over 15% in size)
In short: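 Luciferase luminescence (ONE-Glo, 30min at room temperature) measured in VM7Luc4E2 cells after 22hr compound exposure at 15 concentrations, with 10.0nM ICI-182,780 final present; cells express endogenous ER-alpha and carry four EREs upstream of luciferase.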

[8] = qHTS assay to identify small molecule agonists or antagonists of the thyroid stimulating hormone receptor (TSHR) signaling pathway - wild type cell line counter screen (AID 1259384; calls by dose curve)
In short: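 Wild-type HEK293 cells were plated 18 h at 37 C/5% CO2, pin-dosed with compound plus Ro20-1724 medium, held 30 min at room temperature, then given cAMP-d2 and anti-cAMP-cryptate; fluorescence was read after 1 h. Fifteen concentrations, triplicate.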

[9] = molecular target: Thyrotropin receptor (Homo sapiens) (UniProt P16473); assay: qHTS assay to identify small molecule antagonists of the thyroid stimulating hormone receptor (TSHR) signaling pathway (AID 1259385; calls by dose curve; note: nearly all actives have a fitted effect of over 20% in size)
In short: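 TSHR-HEK293 cells were plated and held 18 h at 37C/5% CO2, then given compound plus Ro20-1724 and stimulated with TSH at 1.5 ng/mL final. After 30 min at room temperature, cAMP was detected with cAMP-d2/anti-cAMP-cryptate (1 h) by fluorescence.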

[10] = qHTS assay to identify small molecule agonists of the estrogen receptor alpha (ER-alpha) signaling pathway in the presence of an antagonist - cell viability counter screen (AID 1259386);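 note: series mostly up to about 92 µM; cells exposed to compounds for 22 h at 37 °C before the viability read; nearly all actives have a fitted effect of over 30% in size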
In short: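 Read-out: CellTiter-Fluor fluorescence after 1hr reagent incubation, measured in the same wells as the luciferase readout. VM7Luc4E2 cells were exposed to 15 compound concentrations with 10.0nM ICI-182,780 for 22hr at 37C.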

[11] = molecular target: Progesterone receptor (Homo sapiens) (UniProt P06401); assay: qHTS assay to identify small molecule agonists of the progesterone receptor (PR) signaling pathway (AID 1346784; calls by dose curve; note: nearly all actives have a fitted effect of over 30% in size)
In short: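 Compounds were tested for PR agonism in HEK 293T cells bearing a beta-lactamase gene under UAS control. Treatment lasted 16 hr at 37C; signal came from fluorescence of a FRET substrate.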

[12] = molecular target: Progesterone receptor (Homo sapiens) (UniProt P06401); assay: qHTS assay to identify small molecule antagonists of the progesterone receptor (PR) signaling pathway (AID 1346795; active = well fitted inhibition curve with a large enough effect in the signal ratio in the repeat runs, not every such curve was filed as active; the % refers to the signal ratio)
In short: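 In HEK293T cells bearing the PR-UAS-bla reporter, compound effects on promegestone-driven (1 nM) beta-lactamase expression are assessed after 16 hr using a fluorescent FRET substrate incubated 2 hr at room temperature.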

[13] = qHTS assay to identify small molecule antagonists of the progesterone receptor (PR) signaling pathway - cell viability counter screen (AID 1346798); note: nearly all actives have a fitted effect of over 50% in size; note: potency is the fitted concentration of half-maximal effect
In short: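 Following a 4 hr attachment, PR-UAS-bla HEK293T cells in charcoal-stripped FBS medium were exposed to compounds with R5020 for 16 hr; CellTiter-Glo was added and luminescence read after 30 min at room temperature.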

[14] = qHTS assay to identify small molecule agonists of the progesterone receptor (PR) signaling pathway - cell viability counter screen (AID 1346799; calls by dose curve; note: nearly all actives have a fitted effect of over 45% in size; note: potency is the fitted concentration of half-maximal effect)
In short: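 Here, 3,000 PR-UAS-bla HEK293T cells per well were treated with compounds for 16 hr after a 6 hr preincubation at 37C and 5% CO2; cell viability is the CellTiter-Glo luminescence signal.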

[15] = qHTS assay to identify small molecule antagonists of the TGF-beta/Smad signaling pathway - cell viability counter screen (AID 1346824); note: nearly all actives have a fitted effect of over 50% in size
In short: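 SBE-bla HEK 293T cells were plated overnight at 37 C, then given compounds in DMSO plus TGF-beta1 (added as 0.25 ng/mL solution) for 5 hr. After the bla read, CellTiter-Glo was added to the same wells and luminescence read after 30 min at room temperature.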

[16] = qHTS assay to identify small molecule agonists of the TGF-beta/Smad signaling pathway - cell viability counter screen (AID 1346829); note: top concentration of the series differs between compounds; nearly all actives have a fitted effect of over 45% in size
In short: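 HEK 293T SBE-bla line, 5 hr compound exposure at 37 C, multiplexed CellTiter-Glo viability read by luminescence.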

[17] = qHTS assay to identify small molecule agonists of the TGF-beta/Smad signaling pathway (AID 1346859; active = well fitted activation curve with a large enough effect in the signal ratio in the repeat runs, not every such curve was filed as active; the % refers to the signal ratio; note: series mostly up to about 77 µM)
In short: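 Each well held 4,000 SBE-bla HEK 293T cells incubated overnight before compound addition; 5 hr later the cleavable FRET substrate went on for 2 hr at room temperature, and fluorescence was read at two emissions.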

[18] = molecular target: Thyrotropin-releasing hormone receptor (Homo sapiens) (UniProt P34981); assay: qHTS assay to identify small molecule antagonists of the thyrotropin-releasing hormone receptor (TRHR) signaling pathway (AID 1346877; active = well fitted inhibition curve with a large enough effect in the repeat runs, not every such curve was filed as active; note: series mostly up to about 51 µM)
In short: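 HEK293/TRHR cells, 18 h, 37 °C; Ca2+ dye 2 h; cpd 5 min RT; TRH 1 nM final; fluorescence read 3 min, 1 s intervals; 15 concs, triplicate.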

[19] = molecular target: Thyrotropin-releasing hormone receptor (Homo sapiens) (UniProt P34981); assay: qHTS assay to identify small molecule agonists of the thyrotropin-releasing hormone receptor (TRHR) signaling pathway (AID 1346891; calls by dose curve; note: series mostly up to about 58 µM)
In short: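 Screening of agonists relied on calcium signalling in HEK293 cells expressing human TRHR: dye loading 2 h at 37 °C preceded compound addition and a 3-min fluorescence time course.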

[20] = molecular target: Androgen receptor (Homo sapiens) (UniProt P10275); assay: qHTS assay to identify small molecule agonists of the androgen receptor (AR) signaling pathway in the presence of an antagonist (AID 1259381; calls by dose curve; note: nearly all actives have a fitted effect of over 15% in size)
In short: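 Luciferase read-out (ONE-Glo, 30min room temperature) in MDA-kb2 MMTV-reporter cells; agonist mode run in presence of AR antagonist nilutamide, 3.0uM final. Compounds tested as 15-point series, 16hr exposure at 37C, 0% CO2.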

Chain of Estrogen receptor beta (Homo sapiens) (Q92731 whole entry, looked up): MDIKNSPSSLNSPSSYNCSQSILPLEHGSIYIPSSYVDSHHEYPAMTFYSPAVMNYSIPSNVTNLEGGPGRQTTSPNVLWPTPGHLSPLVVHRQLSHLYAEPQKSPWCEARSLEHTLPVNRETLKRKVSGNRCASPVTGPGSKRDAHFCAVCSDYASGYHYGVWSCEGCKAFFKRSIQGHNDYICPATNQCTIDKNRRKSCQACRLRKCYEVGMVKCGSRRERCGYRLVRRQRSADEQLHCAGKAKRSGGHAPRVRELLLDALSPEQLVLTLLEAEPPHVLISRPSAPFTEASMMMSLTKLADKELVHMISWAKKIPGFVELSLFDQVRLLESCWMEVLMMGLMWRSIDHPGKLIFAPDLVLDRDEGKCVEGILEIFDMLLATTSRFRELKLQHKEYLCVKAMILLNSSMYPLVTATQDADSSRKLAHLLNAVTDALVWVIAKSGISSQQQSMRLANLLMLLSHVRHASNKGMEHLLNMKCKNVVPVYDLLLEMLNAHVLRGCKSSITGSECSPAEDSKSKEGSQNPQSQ
Chain of Thyrotropin-releasing hormone receptor (Homo sapiens) (P34981 whole entry, looked up): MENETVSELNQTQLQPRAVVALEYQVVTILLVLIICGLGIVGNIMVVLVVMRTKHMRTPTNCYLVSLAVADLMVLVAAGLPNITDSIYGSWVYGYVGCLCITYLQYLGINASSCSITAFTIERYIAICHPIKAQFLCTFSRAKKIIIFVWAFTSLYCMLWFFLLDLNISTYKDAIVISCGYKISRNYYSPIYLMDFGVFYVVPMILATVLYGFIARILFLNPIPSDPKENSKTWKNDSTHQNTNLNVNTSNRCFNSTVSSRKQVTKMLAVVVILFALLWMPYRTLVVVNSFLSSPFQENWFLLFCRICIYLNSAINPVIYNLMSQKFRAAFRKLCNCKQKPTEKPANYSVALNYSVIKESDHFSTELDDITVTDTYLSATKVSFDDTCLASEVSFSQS
Chain of Progesterone receptor (Homo sapiens) (P06401 whole entry, looked up): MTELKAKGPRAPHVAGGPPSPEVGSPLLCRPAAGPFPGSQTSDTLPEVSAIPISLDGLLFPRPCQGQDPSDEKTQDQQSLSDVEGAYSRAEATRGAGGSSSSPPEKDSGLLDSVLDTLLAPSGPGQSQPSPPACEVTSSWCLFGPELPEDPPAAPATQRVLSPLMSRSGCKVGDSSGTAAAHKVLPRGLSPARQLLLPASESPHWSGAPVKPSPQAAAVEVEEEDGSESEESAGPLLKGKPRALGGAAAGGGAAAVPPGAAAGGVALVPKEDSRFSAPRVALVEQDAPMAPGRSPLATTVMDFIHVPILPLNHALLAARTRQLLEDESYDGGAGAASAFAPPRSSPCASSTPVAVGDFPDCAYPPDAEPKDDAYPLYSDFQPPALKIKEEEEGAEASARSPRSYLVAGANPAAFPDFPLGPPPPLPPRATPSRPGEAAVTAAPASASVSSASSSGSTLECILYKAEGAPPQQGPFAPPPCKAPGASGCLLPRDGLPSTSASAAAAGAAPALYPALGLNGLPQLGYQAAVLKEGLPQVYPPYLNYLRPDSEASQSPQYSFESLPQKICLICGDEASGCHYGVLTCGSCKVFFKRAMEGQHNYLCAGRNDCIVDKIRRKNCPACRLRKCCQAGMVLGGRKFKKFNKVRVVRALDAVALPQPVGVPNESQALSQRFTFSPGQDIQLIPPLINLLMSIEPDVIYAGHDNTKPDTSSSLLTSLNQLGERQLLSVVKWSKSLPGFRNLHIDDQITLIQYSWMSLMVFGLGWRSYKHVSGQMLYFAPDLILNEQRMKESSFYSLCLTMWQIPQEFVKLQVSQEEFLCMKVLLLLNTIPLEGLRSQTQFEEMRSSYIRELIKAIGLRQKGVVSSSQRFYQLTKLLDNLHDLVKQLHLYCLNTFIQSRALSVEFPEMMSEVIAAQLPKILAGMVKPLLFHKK
Chain of Thyrotropin receptor (Homo sapiens) (P16473 whole entry, looked up): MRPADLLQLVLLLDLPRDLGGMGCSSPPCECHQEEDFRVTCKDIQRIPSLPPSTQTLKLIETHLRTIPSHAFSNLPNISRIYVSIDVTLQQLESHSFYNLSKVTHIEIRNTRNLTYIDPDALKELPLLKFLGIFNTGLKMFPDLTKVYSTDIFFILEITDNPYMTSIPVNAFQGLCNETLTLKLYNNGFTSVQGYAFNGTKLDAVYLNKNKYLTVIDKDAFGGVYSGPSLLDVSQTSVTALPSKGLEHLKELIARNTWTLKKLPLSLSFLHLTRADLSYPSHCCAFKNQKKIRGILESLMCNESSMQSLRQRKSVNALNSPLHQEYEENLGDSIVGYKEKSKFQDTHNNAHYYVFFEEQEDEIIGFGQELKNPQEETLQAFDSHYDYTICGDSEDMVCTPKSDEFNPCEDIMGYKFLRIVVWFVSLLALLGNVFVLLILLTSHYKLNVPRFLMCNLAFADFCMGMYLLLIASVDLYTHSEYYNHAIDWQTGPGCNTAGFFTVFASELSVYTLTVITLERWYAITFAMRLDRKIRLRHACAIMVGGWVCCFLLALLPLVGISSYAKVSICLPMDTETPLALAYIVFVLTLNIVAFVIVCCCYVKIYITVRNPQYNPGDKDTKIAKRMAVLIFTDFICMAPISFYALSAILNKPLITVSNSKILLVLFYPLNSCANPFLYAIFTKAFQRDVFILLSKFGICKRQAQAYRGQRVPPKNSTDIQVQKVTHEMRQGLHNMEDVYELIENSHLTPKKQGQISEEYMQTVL
Chain of Estrogen receptor (Homo sapiens) (P03372 whole entry, looked up): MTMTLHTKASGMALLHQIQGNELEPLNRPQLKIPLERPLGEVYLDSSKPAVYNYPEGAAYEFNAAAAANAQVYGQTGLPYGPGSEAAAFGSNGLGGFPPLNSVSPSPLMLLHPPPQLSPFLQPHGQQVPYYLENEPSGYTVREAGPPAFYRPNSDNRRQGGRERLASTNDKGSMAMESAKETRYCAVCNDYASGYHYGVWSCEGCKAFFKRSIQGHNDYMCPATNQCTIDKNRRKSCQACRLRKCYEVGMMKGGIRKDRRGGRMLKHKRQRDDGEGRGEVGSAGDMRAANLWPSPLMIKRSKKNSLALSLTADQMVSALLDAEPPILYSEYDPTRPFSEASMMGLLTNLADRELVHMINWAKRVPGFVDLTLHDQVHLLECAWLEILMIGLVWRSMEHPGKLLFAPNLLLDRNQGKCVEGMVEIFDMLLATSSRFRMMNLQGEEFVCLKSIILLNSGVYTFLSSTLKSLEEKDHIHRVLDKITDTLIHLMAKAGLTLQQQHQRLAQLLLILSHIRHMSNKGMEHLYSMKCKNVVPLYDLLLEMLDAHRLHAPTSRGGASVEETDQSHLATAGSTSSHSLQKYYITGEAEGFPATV
Chain of Androgen receptor (Homo sapiens) (P10275 whole entry, looked up): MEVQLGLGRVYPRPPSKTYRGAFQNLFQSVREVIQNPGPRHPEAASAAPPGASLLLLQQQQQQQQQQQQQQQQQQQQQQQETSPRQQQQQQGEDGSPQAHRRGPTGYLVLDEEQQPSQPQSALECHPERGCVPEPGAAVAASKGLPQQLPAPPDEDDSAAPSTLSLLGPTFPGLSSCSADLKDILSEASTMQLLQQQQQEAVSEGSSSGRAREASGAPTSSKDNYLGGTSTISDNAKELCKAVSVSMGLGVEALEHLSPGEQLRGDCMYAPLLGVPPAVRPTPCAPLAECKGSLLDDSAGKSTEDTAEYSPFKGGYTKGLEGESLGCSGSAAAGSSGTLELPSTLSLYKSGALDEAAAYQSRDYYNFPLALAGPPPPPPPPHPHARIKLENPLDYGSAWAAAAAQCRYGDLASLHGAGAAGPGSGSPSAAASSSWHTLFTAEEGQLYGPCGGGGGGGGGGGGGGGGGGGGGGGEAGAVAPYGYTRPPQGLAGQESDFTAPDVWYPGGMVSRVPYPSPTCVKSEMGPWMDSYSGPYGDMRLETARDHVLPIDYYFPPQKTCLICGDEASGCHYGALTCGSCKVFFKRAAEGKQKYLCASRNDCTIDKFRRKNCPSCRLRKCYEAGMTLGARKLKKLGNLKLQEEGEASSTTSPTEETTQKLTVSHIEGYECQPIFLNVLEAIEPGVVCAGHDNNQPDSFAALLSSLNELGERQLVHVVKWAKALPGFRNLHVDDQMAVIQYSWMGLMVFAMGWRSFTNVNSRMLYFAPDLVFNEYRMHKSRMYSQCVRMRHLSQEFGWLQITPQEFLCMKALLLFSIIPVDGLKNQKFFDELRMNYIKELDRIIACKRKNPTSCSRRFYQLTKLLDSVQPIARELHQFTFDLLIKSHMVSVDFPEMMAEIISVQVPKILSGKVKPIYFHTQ

Row | SMILES | Potency [1] | outcome [2] | Potency [3] | Potency [4] | Potency [5] | Potency [6] | Potency [7] | outcome [8] | Potency [9] | outcome [10] | Potency [11] | Potency [12] | Potency [13] | Potency [14] | outcome [15] | outcome [16] | outcome [17] | outcome [18] | outcome [19] | Potency [20]
1 | CC1CCN(CCCC(=O)c2ccc(F)cc2)CC1 | inactive | inactive | inactive | inactive | inactive | inactive | inactive | inactive | inactive | inactive | inactive | inactive | inactive | inactive | inactive | inactive | inactive | inactive | inactive | 
2 | O=C1CC2(CCCC2)CC(=O)N1 | inactive | inactive | inactive | inactive | inactive | inactive | inactive | inactive | inactive | inactive | inactive | inactive | inactive | inactive | inactive | inactive | inactive | inactive | inactive | inactive
3 | CCCC(C)CO (stereo not drawn) | inactive | inactive | inactive | inactive | inactive | inactive |  |  | inactive | inactive | inactive | inactive | inactive | inactive | inactive | inactive | inactive |  |  | inactive
4 | CCO[Si](C)(OCC)OCC | inactive | inactive | inactive | inactive | inactive | inactive | inactive | inactive | inactive | inactive | inactive | inactive | inactive | inactive | inactive | inactive | inactive | inactive | inactive | 
5 | CCCCOCC(C)OCC(C)O (stereo not drawn) | inactive | inactive | inactive | inactive | inactive | inactive | inactive |  |  | inactive | inactive | inactive | inactive | inactive |  | inactive | inactive | inactive | inactive | 
6 | COC[C@H](c1ccc(C(F)(F)F)cc1)N1CCN(C2(C)CCN(C(=O)c3c(C)ncnc3C)CC2)C[C@H]1C | inactive | inactive | inactive | inactive | 2.66 µM (active) | inactive | inactive | inactive | inactive | inactive | inactive | inactive | inactive |  | inactive | inactive | inactive | inactive | inactive | 
7 | CC(C)c1cccc(O)c1 | inactive | inactive | inactive | inactive | inactive | inactive | inactive | inactive | inactive | inactive | inactive | inactive | inactive | inactive | inactive | inactive | inactive | inactive | inactive | 
8 | Nc1nc(F)nc2c1ncn2[C@@H]1O[C@H](CO)[C@@H](O)[C@@H]1O | inactive | inactive | inactive | inactive | inactive | inactive | inactive |  | inactive | inactive | inactive | inactive | inactive | inactive | inactive | inactive | inactive |  |  | 
9 | Fc1ccccc1-c1ccccc1 | inactive | inactive | inactive | inactive | inactive | inactive | inactive | inactive | inactive | inactive | inactive | inactive | inactive | inactive | inactive | inactive | inactive |  |  | 
10 | CCCc1ccc(N)cc1 | inactive | inactive | inactive | inactive | inactive | inactive |  |  | inactive | inactive | inactive | inactive | inactive | inactive | inactive | inactive | inactive | inactive | inactive | 
11 | CCCCN(CCO)CCO | inactive | inactive | inactive | inactive | inactive | inactive | inactive |  |  | inactive |  | inactive | inactive |  |  | inactive | inactive | inactive | inactive | 
12 | CC(C)(O)c1ccccc1 | inactive | inactive | inactive | inactive | inactive | inactive | inactive |  |  | inactive |  | inactive | 52.2 µM (active) | 58.6 µM (active) | inactive | inactive | inactive | inactive | inactive | 
13 | Cn1cnc2c(=O)[nH]c(N)nc21 | inactive | inactive | inactive | inactive | inactive | inactive |  |  | inactive | inactive | inactive | inactive | inactive | inactive | inactive | inactive | inactive |  |  | 
14 | COc1cccc(OC)c1 | inactive | inactive | inactive | inactive | inactive | inactive |  |  | inactive | inactive | inactive | inactive | inactive | inactive |  | inactive | inactive | inactive | inactive | 
15 | OC[C@H]1O[C@@H]2O[C@H]3[C@H](O)[C@@H](O)[C@@H](O[C@H]4[C@H](O)[C@@H](O)[C@@H](O[C@H]5[C@H](O)[C@@H](O)[C@@H](O[C@H]6[C@H](O)[C@@H](O)[C@@H](O[C@H]7[C@H](O)[C@@H](O)[C@@H](O[C@H]8[C@H](O)[C@@H](O)[C@@H](O[C@H]9[C@H](O)[C@@H](O)[C@@H](O[C@H]1[C@H](O)[C@H]2O)O[C@@H]9CO)O[C@@H]8CO)O[C@@H]7CO)O[C@@H]6CO)O[C@@H]5CO)O[C@@H]4CO)O[C@@H]3CO | inactive | inactive | inactive | inactive | inactive | inactive |  | inactive | inactive | inactive |  |  | inactive | inactive |  | inactive | inactive | inactive | inactive | 
